DRD3 agonist: agonists of human D3 dopamine receptor; P35462; D3R DiscoveRx beta-arrestin cells, luminescence, 90 min; max activation, %; 410,000 compounds, 0.58% hits; in the data active means max activation above about 30%
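Agonist mode: compounds and dopamine controls were applied to plated cells for 90 min at 37 degrees C after an overnight attachment at 1500 cells/well. Luminescent read-out followed 30 - 60 minutes at room temperature with DiscoveRx detection reagent.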
D1 PAM: potentiators of human D1 dopamine receptor; 360,000 compounds, 0.036% hits; potentiation, % at 10 µM; P21728; HEK293 TREx D1 cells, calcium flux, dopamine EC20 potentiation; in the data active means potentiation above about 30%
Target sequence (P21728 whole entry, looked up): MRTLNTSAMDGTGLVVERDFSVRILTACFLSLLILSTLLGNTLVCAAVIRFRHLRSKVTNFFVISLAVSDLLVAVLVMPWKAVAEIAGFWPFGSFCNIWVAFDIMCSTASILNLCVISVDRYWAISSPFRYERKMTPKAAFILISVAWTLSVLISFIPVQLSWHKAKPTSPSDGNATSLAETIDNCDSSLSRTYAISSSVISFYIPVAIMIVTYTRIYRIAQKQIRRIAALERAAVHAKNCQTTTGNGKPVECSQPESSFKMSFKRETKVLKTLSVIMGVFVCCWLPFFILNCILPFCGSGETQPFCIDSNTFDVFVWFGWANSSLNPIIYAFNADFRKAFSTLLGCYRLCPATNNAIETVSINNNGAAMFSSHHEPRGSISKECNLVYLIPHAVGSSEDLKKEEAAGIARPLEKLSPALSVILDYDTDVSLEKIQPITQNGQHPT
D1 antag: antagonists of human D1 dopamine receptor. 360,000 compounds, 3.2% hits. AID 504652. P21728. activity change, negative = inhibition, % at 10 µM. HEK293 TREx D1 cells, calcium flux, dopamine EC80; active compounds read low; in the data active means activity change below about -30%
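Calcium flux readout: force-coupled, inducible Hek293 Trex D1 line, cells induced overnight at 30 C with tetracycline, dye-loaded 30–90 min at RT. Antagonism scored against EC80 dopamine challenge given 180 s after compound.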
D1 ag: human D1 receptor agonism; HEK293 T-REx D1 cells, calcium flux, agonist mode; activation, % at 2 µM; 360,000 compounds, 1% hits; P21728; in the data active means activation above about 30%
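Tetracycline-induced HEK293 TREx D1 cells, force-coupled to calcium signalling, were dye-loaded with a no-wash calcium kit. Compound was pin-added after a 10 s baseline. Fluorescence was read kinetically at 1 cycle/s for 180 s, with calcium rises flagged as agonism.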
ERG Ets-DNA blk: inhibitors of human ERG Ets domain-DNA interaction | 370,000 compounds, 0.028% hits | AID 624246 | fluorescence polarization, His-ERG Ets domain / labelled DNA | Potency, µM (highest dose often 76.9 µM), actives largely listed as inhibitors; active means well fitted inhibition curve with a large enough effect in the polarisation, with a control signal flat; inconclusive means small, poorly fitted or top-dose-only effect, or effect the other way, or a change in a side signal; inactive means no such curve, though single readings can be large or run the other way; the % refers to the polarisation;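 further: polarization taken with two DNA probes labelled with fluorescein and Texas red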
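His-tagged ERG Ets domain (1 uM in the protein solution; 300mM KCl, 50mM Tris-HCl, 1mM EDTA, 1mM DTT, pH 7.5) received compound, then a probe mix of 5 nM fluorescein-DNA and 100nM Texas-615-DNA. Fluorescence polarization was read for both dyes.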
DRD3 antagonist: antagonists of human D3 dopamine receptor; AID 652054; max response, negative = inhibition, %; 360,000 compounds, 2.5% hits; D3R cells, DiscoveRx beta-arrestin luminescence, antagonist mode; active compounds read low; P35462; in the data active means max response below about -50%; inconclusive means no clear call, values can overlap the other calls
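Cells expressing the human receptor were seeded at 1500 cells/well, incubated overnight at 37 degrees C in 5% CO2, then exposed to library compounds with dopamine controls for 90 minutes at 37 degrees C before luminescent detection.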
Hits are given with their value; . = inactive; ? = inconclusive; / = not tested or not shown; ! = not active in a repeat. Compounds with a hit are over-represented: about 6.1% of the library has one in this group of screens.

SMILES | DRD3 agonist | D1 PAM | D1 antag | D1 ag | ERG Ets-DNA blk | DRD3 antagonist
Cc1ccc(-n2nnnc2SCC(=O)Nc2sccc2C#N)cc1 | . | . | -65.7 | . | / | ?
CC1CCN(CC(O)COc2ccc(OCC(O)CN3CCC(C)CC3)cc2)CC1 (stereo unspecified) | . | . | . | . | . | .
COc1cccc(Oc2cc(NN3CCCCC3)c([N+](=O)[O-])cc2[N+](=O)[O-])c1OC | . | . | . | . | . | -65
C/C(=C/CCC(C)C1CCC2(C)C3CCC4C(C)(C)C(=O)CCC4(C)C3=CCC12C)C(=O)O (stereo unspecified) | / | . | . | . | / | /
O=c1c2c3c(sc2n(CCN2CCOCC2)c(=O)n1Cc1ccco1)CCCCC3 | . | . | . | . | . | .
CCCOc1ccc(C2C(=O)N(C3CCCCC3)CC(=O)N2CCC2=CCCCC2)cc1OC (stereo unspecified) | . | . | . | . | . | /
Cc1ccc(/C=C/C(=O)Nc2ccc([N+](=O)[O-])cc2)o1 | . | . | -46 | . | . | .
COc1ccc(NC(=O)Nc2ccc3nonc3c2)cc1 | . | . | . | . | . | .
C#CCOCCOCCOCCNc1nc(N2CCN(C(=O)CCCCCCCCCCNC(=O)[C@@H](CCC(=O)O)n3cc(CCCCCN)nn3)CC2)nc(N2CCN(C(=O)CCCCCCCCCCNC(=O)[C@H](CCCCN)n3cc(C[C@@H](C)CC)nn3)CC2)n1 | . | 44 | . | 65 | . | ?
Cc1ccccc1OCc1ccc(-c2nc(C#N)c(NCCCN(C)C)o2)o1 | . | . | . | 44 | . | /
CN1CCN(CC(=O)Nc2ccccc2Sc2ccccc2)CC1 | . | . | / | . | . | .
CCOc1ccc(-n2c(C)cc(/C=N/Nc3nc(C)cc(=O)[nH]3)c2C)cc1 | . | . | -35 | . | . | .
O=C(COC(=O)/C=C/c1ccccc1Cl)NC(=O)NCc1ccccc1 | . | . | . | 32 | / | .
Cc1c(Cl)cccc1NC(=O)COCc1cc(-c2ccc3c(c2)OCO3)on1 | . | . | . | . | . | /
CC(NCc1cccc(OCc2ccccc2)c1)C(O)c1ccccc1 (stereo unspecified) | . | . | / | 42 | . | .
CNC(=S)N(Cc1cc2cc(C)cc(C)c2[nH]c1=O)C1CCCC1 | . | . | . | . | . | .
COC1=C(N)C(=O)c2nc(-c3nc(C(=O)O)c(C)c(-c4ccc(OC)c(OC)c4O)c3N)ccc2C1=O | . | . | . | . | . | -118
Cc1ccc(C(=O)NC2CCCN(c3ccc(C(F)(F)F)cn3)C2)cn1 (stereo unspecified) | . | . | . | . | . | .
Cc1ncc(CO)c(/C=N/Nc2ccc(C(F)(F)F)cn2)c1O | . | . | . | . | . | -73.7
COc1ccc(NC(=O)CSc2nc(O)cc(=O)n2C)cc1 | . | . | . | . | . | .
CCC1CCCCN1CC(=O)Nc1ccc2c(c1)OCCO2 (stereo unspecified) | . | . | . | . | . | .
CCOC(=O)C1Nc2ccccc2C2c3ccccc3CC12 (stereo unspecified) | . | / | / | / | . | .
CCOC(=O)[C@@H]1[C@H]2COc3cc(OC)ccc3[C@@H]2N2C(=O)N(c3ccc(C(F)(F)F)cc3)C(=O)[C@]12C | 46 | . | . | . | . | .
Cc1cccc(N2CCN(C(=O)CCN3C(=O)C4C5C=CC(C5)C4C3=O)CC2C)c1 (stereo unspecified) | . | . | . | . | . | .
O=C(O)CC(c1cccc(C(F)(F)F)c1)N1CCS(=O)(=O)CC1 (stereo unspecified) | . | . | -35 | . | . | .
CCOC(=O)c1sc2ccc(S(=O)(=O)N3CC(C)CC(C)C3)cc2c1N (stereo unspecified) | . | . | . | . | / | .
C=CC[n+]1c(/C=C/c2ccc(OC(C)=O)c(OC)c2)ccc2ccccc21 | . | . | . | . | . | .
CCCCn1c(=O)[nH]c2nc3cc(N)ccc3nc2c1=O | . | . | . | 207 | ? | .
CC1CCC/C(=N/Nc2ccc([N+](=O)[O-])cc2[N+](=O)[O-])C1 (stereo unspecified) | . | . | -32.1 | . | . | .
CCOC(=O)CN1CC23C=CC(O2)C(C(=O)NC2CCCCC2)C3C1=O (stereo unspecified) | . | . | . | . | . | .
